# aSyn UTR act – Activators via SNCA 5'UTR binding, MLPCN; alpha-synuclein 5'UTR reporter, activators screen; activity score, % (tested at 7.5 µM), hits read low; 300,000 compounds, 7.1% hits; in the data active = activity score below about -60%
# Starred values were filed as active, the others as inactive. A selection follows.
SMILES,aSyn UTR act
Cc1cc(C)c2cc(CN(CC3CCCO3)S(=O)(=O)c3ccc4c(c3)OCCO4)c(=O)[nH]c2c1 (stereo unspecified),-94*
O=C(N/N=C/C=C\c1ccccc1[N+](=O)[O-])c1cc(-c2ccc3ccccc3c2)n[nH]1,-88*
O=C(N/N=C/c1cc2c(cc1Br)OCO2)c1c[nH]c2ccccc12,-82*
COC(=O)N/N=C/c1ccc([N+](=O)[O-])s1,-142*
COc1ccccc1C(=O)N=c1sc2c(C)ccc(OC)c2n1C,-80*
COc1cnc(-c2ccccn2)nc1N(C)C,99
C/C(=N/NC(=O)c1cc2ccccc2cc1O)c1ccco1,-64*
CCOc1ccc(-c2cc(CCCC(=O)NCc3ccco3)no2)cc1,73
S=C(Nc1ccc(Cl)cc1)Nc1ccc2cn[nH]c2c1,-175*
O=C(CSc1nncs1)Nc1ccc2c(c1)OCCO2,-102*
O=C(Nc1cccnc1)c1ccc(-c2ccc(Cl)cc2)o1,-190*
O=C(NCCCc1ccccc1)c1ccc(Br)o1,-62*
CCC(C(=O)O/N=C(\N)c1cccc(C)c1)c1ccccc1 (stereo unspecified),-88*
Cc1ccc(C(=O)Nc2ccc3c(c2)CCC3)cc1S(=O)(=O)N1CCOCC1,-108*
O=C1Nc2ccccc2S/C1=C/Nc1cccc(Cl)c1,-203*
Cc1cccc(C(=O)Oc2ccc(/C=N/NC(=O)c3ccccc3O)cc2)c1,-135*
O=[N+]([O-])c1ccc(-[n+]2ccc3ccccc3c2)c([N+](=O)[O-])c1,-105*
Cc1ccc(C(=O)/C=C\Nc2ccc(C)c(C)c2)cc1,-195*
CCc1ccc(-c2nc(CSCC(=O)NC3CC3)c(C)o2)cc1,71
N/C(=N\OC(=O)c1ccc2c(c1)OCO2)c1cccc([N+](=O)[O-])c1,-133*
CC(=O)Nc1ccc(SCC(=O)c2cc(C)n(Cc3cccs3)c2C)cc1,68
Nn1c(SCc2ccccc2)nc2ccccc21,-127*
CC(CCc1ccccc1)NC(=O)C(=O)Nc1ccccc1 (stereo unspecified),-149*
c1ccc(Sc2ncnc3c2oc2ccccc23)cc1,-180*
Cc1ncc(CO)c(/C=N/Nc2ccc(C(F)(F)F)cn2)c1O,88
SMILES,aSyn UTR act
O=C(OCn1ncc(Br)c(Br)c1=O)c1c(F)cccc1F,61
Cc1cc(C)c(C#N)c(SCC(=O)Nc2ccccc2C(N)=O)n1,-64*
O=C(c1noc2c1CCc1ccccc1-2)N1CCOCC1,-72*
COc1ccc(C(=O)O/N=C(\N)c2ccc(OC)c(OC)c2)c(OC)c1,-96*
COc1cc(C)nc(N2CCCC(C(=O)NC3CCC(C)CC3)C2)n1 (stereo unspecified),-146*
CN(C)/N=C/C=C1\CCC/C(=C/c2cccs2)C1=O,-173*
Cc1ccn2cc(-c3cccc(NC(=O)C(C)C)c3)nc2c1,-107*
COc1ccc(C(=O)c2oc3ccccc3c2N)cc1,-179*
COc1ccc2nc(NC(=O)CSc3nc4ccccc4o3)sc2c1,-153*
Cc1ccc(C)c(NC(=S)NNC(=O)c2sccc2C)c1,-69*
COc1ccccc1/C=C/C(=O)Nc1cccnc1,-76*
CCN(CC)CCCNc1ccc(-c2nnc(-c3ccc(OCC(C)C)cc3)o2)cn1,121
CC(/C=N/NC(=O)Cc1cccs1)=C\c1ccco1,-98*
CCC1CCCCN1S(=O)(=O)c1ccc(C(=O)Nc2nnc(-c3ccccc3Cl)o2)cc1 (stereo unspecified),56
Cc1ccc(NC(=O)Nc2ccon2)cc1,-102*
O=C(NCc1ccco1)Nc1ccc2nsnc2c1,-76*
CN(CCC#N)C(=O)c1cc2c(s1)-c1ccccc1SC2,-91*
O=[N+]([O-])c1cccc(-c2cn3ccccc3n2)c1,-93*
Cc1ccccc1N=C1Nc2ccccc2CS1,-134*
CC(C)NC(=O)c1cc(-c2ccc(Br)cc2)on1,-124*
O=C(N/N=C1/CC2C=CCC12)c1ccco1 (stereo unspecified),-66*
Cc1cc(N/N=C/c2ccccc2[N+](=O)[O-])nc(-n2nc(C)cc2C)n1,57
COc1ccc(-n2nc([N+](=O)[O-])c(=NCCC3=CCCCC3)n2O)cc1,-82*
CCOC(=O)c1cnc(-n2nc(C)cc2C)nc1NNc1cc(-c2ccccc2)nc(C)n1,93
CCOC(=O)N1CCN(C(=O)CCNS(=O)(=O)c2ccc3c(c2)c(=O)n(C)c(=O)n3C)CC1,-153*
SMILES,aSyn UTR act
COCCN(C(C)=O)c1nnc(-c2ccccn2)s1,-66*
NS(=O)(=O)c1ccc(CNc2ccc3ccccc3n2)cc1,-120*
Cc1cc(/C=C2/C(=O)NN(c3ccccc3)C2=O)c(C)n1-c1cccc(O)c1,-74*
c1ccc(CCNc2nc(-c3ccncc3)cs2)cc1,-114*
CCOc1ccc(-c2ccc(SCC(=O)NCC3CCCO3)nn2)cc1 (stereo unspecified),-67*
Cc1cccc(-c2nsc(SCC(=O)N3CCCC3)n2)c1,-140*
Cc1ccc2nc(-c3ccc(NC(=O)CN4CCN(C(=O)c5ccco5)CC4)cc3)sc2c1,-177*
CC(=O)N1CCn2c3ccc(C)cc3c3cccc1c32,-83*
Cn1nnc2cc(NC(=O)Nc3cccc(Cl)c3)ccc21,-151*
CC(C)(C)c1ccc(C(=O)Nc2ccc(CC(=O)O)cc2)o1,111
O=C(Nc1nccs1)c1ccc(-c2cccc([N+](=O)[O-])c2)o1,-175*
O=S(=O)(C/C(=C/CO)S(=O)(=O)c1ccccc1)c1ccccc1,-71*
